# In PubChem BioAssay:
# The source made the active and inactive calls. Unless noted, how the calls were made is not given here.
# Legend:
# [1] = compound effects on lung adenocarcinoma cell viability – A549, calcein-AM fluorescence, 48 h, basal, profiling panel (AID 1162); conditions: higher = more signal; further: test concentration not given here
# [2] = compound effects on differentiated 3T3-L1 adipocyte viability – cell-based, 3T3-L1 adipocytes, calcein-AM fluorescence, 48 h, basal, profiling panel (AID 1163); conditions: 3T3-L1 adipocytes viability, higher = more signal; further: test concentration not given here
# [3] = compound effects on hepatocellular carcinoma cell viability – HepG2, calcein-AM fluorescence, 48 h, basal, profiling panel (AID 1164); conditions: higher = more signal; further: test concentration not given here
# [4] = compound effects on multiple myeloma cell viability – MM1S, calcein-AM fluorescence, 48 h, basal, profiling panel (AID 1165); conditions: higher = more signal; further: test concentration not given here
# [5] = calcein-AM signal in unstimulated myeloma cells – cell-based, calcein-AM fluorescence, 48 h, PK04 Diversity Set, profiling panel (AID 1166); conditions: RPMI8226 myeloma viability, higher = more signal;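 further: cells grown under basal conditions without added stimulus; test concentration not given here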
# [6] = JC-1 mitochondrial signal, unstimulated HepG2 cells – cell-based, JC-1 fluorescence, 24 h, 100 nL compound, profiling panel (AID 1167); conditions: HepG2 mitochondrial potential, higher = more signal; further: test concentration not given here
# [7] = JC-1 mitochondrial signal, unstimulated adipocytes – cell-based, JC-1 fluorescence, 3T3-L1 adipocytes, 24 h, 100 nL compound, profiling panel (AID 1168); conditions: JC-1 mitochondrial fluorescence, higher = more signal, called active from +8 up or from −8 down; further: test concentration not given here
# [8] = JC-1 mitochondrial signal, unstimulated myeloma cells – cell-based, JC-1 fluorescence, RPMI8226, 24 h, 100 nL compound, profiling panel (AID 1169); conditions: JC-1 mitochondrial potential fluorescence, higher = more signal; further: test concentration not given here
# [9] = JC-1 mitochondrial signal, unstimulated MM1S myeloma – cell-based, JC-1 fluorescence, 24 h, 100 nL compound, profiling panel (AID 1170); conditions: MM1S mitochondrial potential, higher = more signal; further: test concentration not given here
# [10] = resazurin metabolic signal in A549 cells – cell-based, resazurin fluorescence, 24 h, PK04 Diversity Set, profiling panel (AID 1171); conditions: A549 viability, higher = more signal, called active from +8 up or from −8 down; further: test concentration not given here
# [11] = resazurin metabolic signal in HepG2 cells – cell-based, resazurin fluorescence, 24 h, PK04 Diversity Set, profiling panel (AID 1172); conditions: HepG2 viability, higher = more signal; further: test concentration not given here
# [12] = budding yeast growth changes without added modifier – OD600, strain BY4716, 24 h, basal condition, primary screen (AID 1173); conditions: S. cerevisiae BY4716 growth, OD600, 24 h; higher = more signal, called active from +8 up or from −8 down
# [13] = viability profiling in MM1S myeloma cells – cell-based, resazurin fluorescence, basal, 24 h, PK04 Diversity Set, profiling panel (AID 1174); conditions: higher = more signal, called active from +8 up or from −8 down; further: test concentration not given here
# [14] = target: Dihydroorotate dehydrogenase (quinone), mitochondrial (Plasmodium falciparum (isolate 3D7)) (UniProt Q08210); assay: inhibition of P. falciparum DHODH – biochemical, C-terminal His tag, absorbance 600 nm, primary screen (AID 1175); conditions: PfDHODH enzyme, DCIP absorbance 600 nm; higher = more signal, called active from +8 up or from −8 down;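 further: recombinant parasite enzyme with a five histidine tag at its C terminus; test concentration not given here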
# Chain of Dihydroorotate dehydrogenase (quinone), mitochondrial (Plasmodium falciparum (isolate 3D7)) (Q08210 whole entry, looked up): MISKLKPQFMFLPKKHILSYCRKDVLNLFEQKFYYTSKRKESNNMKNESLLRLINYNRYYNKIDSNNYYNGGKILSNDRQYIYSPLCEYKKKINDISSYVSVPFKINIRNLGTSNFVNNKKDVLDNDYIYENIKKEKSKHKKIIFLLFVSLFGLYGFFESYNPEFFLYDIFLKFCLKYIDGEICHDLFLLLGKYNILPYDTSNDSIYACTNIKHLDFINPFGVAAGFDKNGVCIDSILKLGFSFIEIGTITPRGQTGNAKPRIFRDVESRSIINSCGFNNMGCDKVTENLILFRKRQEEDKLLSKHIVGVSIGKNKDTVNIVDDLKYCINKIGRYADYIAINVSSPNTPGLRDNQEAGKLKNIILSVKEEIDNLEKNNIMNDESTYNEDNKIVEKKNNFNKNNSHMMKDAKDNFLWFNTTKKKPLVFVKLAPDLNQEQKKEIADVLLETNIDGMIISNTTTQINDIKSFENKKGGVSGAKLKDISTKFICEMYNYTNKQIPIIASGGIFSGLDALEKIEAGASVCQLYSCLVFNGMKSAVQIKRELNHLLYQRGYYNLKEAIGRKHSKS
# [15] = inhibition of PAO1 biofilm formation – strain PAO1, LB-PBS medium, absorbance 600 nm, primary screen (AID 1176); further: test concentration not given here; conditions: P. aeruginosa PAO1 growth/biofilm, A600, 12 h; higher = more signal
# [16] = growth modulation of vineyard yeast isolate – strain RM11-1a, OD600, basal, 24 h, primary screen (AID 1177);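 further: cultures grown under basal conditions with no added stressor; test concentration not given here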; conditions: S. cerevisiae RM11-1a growth, OD600, 24 h; higher = more signal, called active from +8 up or from −8 down
# [17] = growth of efflux-deficient E. coli DRC39 – strain DRC39, OD650, 24 h, E. coli filamentation inducers, primary screen (AID 1178);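 further: growth measured as culture turbidity by optical density at 650 nm; test concentration not given here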; conditions: E. coli DRC39 acrAB, higher = more signal, called active from +8 up or from −8 down
# [18] = growth of efflux-deficient E. coli DRC39 – strain DRC39, OD650, 48 h, E. coli filamentation inducers, primary screen (AID 1179);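 further: screen aims at cell division blockers that make cells filament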; conditions: E. coli DRC39 delta-acrAB growth, higher = more signal, called active from +8 up or from −8 down
# [19] = viability profiling in RPMI8226 myeloma cells – cell-based, resazurin fluorescence, basal, 24 h, PK04 Diversity Set, profiling panel (AID 1180); conditions: higher = more signal;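 further: RPMI8826 multiple myeloma cell line at 5000 cells per well; test concentration not given here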
# [20] = target: E3 ubiquitin-protein ligase XIAP (Homo sapiens) (UniProt P98170); assay: small molecules binding XIAP protein – biophysical, small-molecule microarray, fluorescence 635 nm, primary screen (AID 1181); conditions: higher = more signal;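 further: score merges 667 nm emission and signal to noise over triplicate slides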
# Chain of E3 ubiquitin-protein ligase XIAP (Homo sapiens) (P98170 whole entry, looked up): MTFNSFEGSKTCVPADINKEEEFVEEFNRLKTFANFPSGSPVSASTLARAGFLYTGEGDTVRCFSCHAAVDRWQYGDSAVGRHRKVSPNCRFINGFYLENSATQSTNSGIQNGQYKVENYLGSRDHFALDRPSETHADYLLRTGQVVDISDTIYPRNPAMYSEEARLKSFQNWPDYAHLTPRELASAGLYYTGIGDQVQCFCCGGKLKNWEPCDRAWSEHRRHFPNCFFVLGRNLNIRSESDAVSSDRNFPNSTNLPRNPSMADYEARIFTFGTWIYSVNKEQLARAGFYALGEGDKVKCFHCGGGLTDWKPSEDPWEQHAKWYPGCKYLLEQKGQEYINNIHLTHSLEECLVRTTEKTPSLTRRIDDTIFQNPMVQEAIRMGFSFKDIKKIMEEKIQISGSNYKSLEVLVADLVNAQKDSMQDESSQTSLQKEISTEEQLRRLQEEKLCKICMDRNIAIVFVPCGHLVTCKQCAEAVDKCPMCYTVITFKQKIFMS
Structure (SMILES),z-score [1],z-score [2],z-score [3],z-score [4],z-score [5],z-score [6],z-score [7],z-score [8],z-score [9],z-score [10],z-score [11],z-score [12],z-score [13],composite z-score [14],z-score [15],z-score [16],z-score [17],z-score [18],z-score [19],composite z-score [20]
N#Cc1ccc(C(O)C2C=CC3C(=O)NC(=O)C3N2Nc2ccc(Cl)cc2Cl)cc1 (stereo not given),-0.918,0.325,-0.726,-0.399,-0.408,-1.35,-1.05 (inactive),-0.356,0.153,-0.123 (inactive),-1.53,-14.4 (active),-1.43 (inactive),-0.173 (inactive),1.26 (inactive),-0.633 (inactive),-0.48 (inactive),-0.413 (inactive),-1.35,0.0856
C=CCC(OC(C)=O)[C@@H]1[C@@H](N(Cc2cc3ccccc3o2)C(=O)c2cccc3ccccc23)c2cc(OCCCO)ccc2N1C(=O)c1ccc2ccccc2n1 (stereo not given in full),0.375,0.756,0.601,-1.14,-2.01,2.42,-0.961 (inactive),-0.211,-0.245,-0.985 (inactive),-1.01,-0.711 (inactive),-0.367 (inactive),0.364 (inactive),0.256 (inactive),0.202 (inactive),0.935 (inactive),0.207 (inactive),-0.544,-0.393
CN1C(=O)[C@@H]2[C@@H](CC(COc3ccccc3)=C3[C@@H](CCc4ccccc4)OB(O)C[C@@H]32)C1=O,0.231,-0.477,-1.14,-2.31,-0.802,-1.62,-0.0562 (inactive),0.122,-0.904,-0.453 (inactive),-0.418,-1.87 (inactive),-0.675 (inactive),-0.399 (inactive),0.2 (inactive),-0.0646 (inactive),0.0204 (inactive),-0.0443 (inactive),-0.861,-0.02
Cc1ccccc1C(O)C1C=CC2C(=O)N(c3ccccc3)C(=O)C2N1Nc1ccccc1 (stereo not given),-0.0545,-1.17,1.8,0.928,-0.645,-0.978,-0.703 (inactive),-0.318,-0.638,0.0292 (inactive),-0.341,-2.84 (inactive),-0.516 (inactive),0.106 (inactive),0.956 (inactive),0.0725 (inactive),-0.36 (inactive),0.372 (inactive),-0.0175,0.265
COC(=O)[C@@]1(Cc2ccccc2)N=C(c2ccc(OCCCO)cc2)O[C@H]1c1ccccc1CN=[N+]=[N-],-2.95,-0.565,-5.45,-3.55,-3.96,-2.16,1.22 (inactive),-1.13,-2.9,-5.77 (inactive),-4.1,1.24 (inactive),-7.62 (inactive),0.468 (inactive),2.45 (inactive),2.85 (inactive),0.876 (inactive),0.93 (inactive),-6.42,0.0549
O=C1NC(=O)C2C1C=CC(C(O)c1ccc([N+](=O)[O-])cc1)N2Nc1ccccn1 (stereo not given),0.0411,-0.379,-0.357,-0.492,-1.07,-0.969,-0.713 (inactive),-0.284,0.339,-0.0648 (inactive),-0.731,0.579 (inactive),-0.76 (inactive),0.622 (inactive),0.586 (inactive),0.485 (inactive),-0.16 (inactive),-0.372 (inactive),-0.723,0.103
COCCOC(=O)N1C(=O)[C@@]2(c3cc(C#CCNC(N)=O)ccc31)[C@H](C(=O)Nc1nc3ccccc3s1)[C@H]1C(=O)O[C@H](c3ccccc3)[C@H](c3ccccc3)N1[C@@H]2c1ccccc1OCCO,1.01,0.706,-0.0995,0.223,0.405,-2.73,2.4 (inactive),-0.981,-1.64,-1.29 (inactive),0.0277,0.21 (inactive),-0.482 (inactive),-0.845 (inactive),3.44 (inactive),2.32 (inactive),0.405 (inactive),1.14 (inactive),-1.01,-0.155
C=CCOC(=O)[C@@H]1[C@H]2C(=O)O[C@H](c3ccccc3)[C@H](c3ccccc3)N2[C@H](c2ccc(OCCOC(=O)[C@H]3C[C@H]4C(=O)NCC(=O)N4[C@H]3c3cccc(OCCO)c3)cc2)[C@@]12C(=O)Nc1ccc(I)cc12,-0.175,-0.407,0.946,0.464,-0.785,-1.05,1.44 (inactive),-0.632,-1.27,0.169 (inactive),-0.155,1.87 (inactive),-0.0681 (inactive),0.131 (inactive),3.08 (inactive),1.08 (inactive),0.0109 (inactive),0.312 (inactive),-1.09,-0.117
